Results: PubChem BioAssay (EPA / NIEHS)
Records with an inconclusive call do not appear. Active and inactive are the calls of the source. How the source made its calls: active means hit-call score of the fitted dose curve at least 0.9, where 1 is the maximum; inconclusive means response in the unintended direction; inactive means score below 0.9.

What follows are molecules tested against rat Monoamine Oxidase, MAO-B, Central (MAOBC), Maob (gene 25750) (UniProt P19643) (assay: NVS_ENZ_rMAOBC: NovaScreen (NVS) Enzymatic Assay for rat Monoamine Oxidase, MAO-B, Central (MAOBC) (AID 2283238)).
Outline: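 Here MAO-B activity in rat brain preparations is quantified radiometrically, counts taken at 1.17 hours. Concentration-response runs reach 50 uM, with plate controls, and values are fitted as loss of signal from the DMSO baseline.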

Chain of rat Monoamine Oxidase, MAO-B, Central (MAOBC), Maob (gene 25750) (P19643 whole entry, looked up): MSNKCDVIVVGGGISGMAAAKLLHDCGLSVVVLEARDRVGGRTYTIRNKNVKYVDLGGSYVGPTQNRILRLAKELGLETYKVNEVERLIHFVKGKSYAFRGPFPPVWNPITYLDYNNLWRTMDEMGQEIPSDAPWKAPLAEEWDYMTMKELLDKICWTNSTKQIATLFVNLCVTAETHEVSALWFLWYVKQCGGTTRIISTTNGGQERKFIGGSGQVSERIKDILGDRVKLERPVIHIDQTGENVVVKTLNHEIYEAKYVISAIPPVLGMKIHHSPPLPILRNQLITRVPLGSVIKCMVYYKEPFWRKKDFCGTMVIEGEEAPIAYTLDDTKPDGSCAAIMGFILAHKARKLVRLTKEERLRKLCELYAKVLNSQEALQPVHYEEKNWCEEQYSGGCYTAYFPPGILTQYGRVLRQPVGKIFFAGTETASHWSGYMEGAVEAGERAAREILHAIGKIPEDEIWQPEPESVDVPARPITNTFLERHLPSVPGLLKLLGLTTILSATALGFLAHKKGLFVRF

| SMILES | outcome | AC50 |
| --- | --- | --- |
| ClC(Cl)(Cl)c1ccccc1 | inactive | – |
| CCCCCCCc1ccc(O)cc1 | – | 25 µM (active) |
| [N-]=[N+]=[N-] | inactive | – |
| CC(C)(C)OOC(C)(C)C | – | 13.1 µM (active) |
| Cc1ccc(O)cc1C | – | 47 µM (active) |

These molecules were tested against sheep Cyclooxygenase-1 (Cox1), PTGS1 (gene 443551) (UniProt P05979) (assay: NVS_ENZ_oCOX1: NovaScreen (NVS) Enzymatic Assay for sheep Cyclooxygenase-1 (Cox1) (AID 2283239);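 further: actives reduce cyclooxygenase activity so potencies are for inhibitors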).
Outline: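 Tested in duplicate at 25 uM, then in concentration series if active, against seminal vesicle extract from sheep. Enzyme activity was measured colorimetrically at 0.66 hour and normalised to DMSO.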

Chain of sheep Cyclooxygenase-1 (Cox1), PTGS1 (gene 443551) (P05979 whole entry, looked up): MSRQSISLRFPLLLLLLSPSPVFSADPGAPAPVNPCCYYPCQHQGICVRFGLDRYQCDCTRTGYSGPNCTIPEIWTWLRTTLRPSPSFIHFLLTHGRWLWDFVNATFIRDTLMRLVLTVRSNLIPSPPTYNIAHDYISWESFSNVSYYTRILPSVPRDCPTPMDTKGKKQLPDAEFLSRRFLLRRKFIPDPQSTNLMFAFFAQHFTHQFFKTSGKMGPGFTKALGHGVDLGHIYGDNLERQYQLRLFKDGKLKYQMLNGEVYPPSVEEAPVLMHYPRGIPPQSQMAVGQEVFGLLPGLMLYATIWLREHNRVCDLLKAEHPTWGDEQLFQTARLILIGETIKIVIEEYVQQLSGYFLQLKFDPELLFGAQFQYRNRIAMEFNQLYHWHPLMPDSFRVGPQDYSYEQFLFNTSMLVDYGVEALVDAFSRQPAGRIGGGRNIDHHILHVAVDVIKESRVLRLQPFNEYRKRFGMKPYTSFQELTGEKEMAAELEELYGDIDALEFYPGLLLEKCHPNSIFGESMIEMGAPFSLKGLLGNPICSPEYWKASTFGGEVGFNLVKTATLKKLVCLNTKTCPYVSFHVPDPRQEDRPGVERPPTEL

| SMILES | outcome | AC50 |
| --- | --- | --- |
| CCOP(=S)(OCC)SCSCC | inactive | – |
| O=c1[nH]c2ccccc2c(=O)o1 | – | 4.96 µM (active) |
| O=c1ssc(Cl)c1Cl | inactive | – |
| Nc1cc2c3c(c1)C(c1ccccc1)=N[C@@H](NC(=O)c1cccnc1)C(=O)N3CC2 | – | 15.1 µM (active) |
| Nc1ccc(Cl)cc1 | inactive | – |
| CC1(C)CN=C(NN=C(/C=C/c2ccc(C(F)(F)F)cc2)/C=C/c2ccc(C(F)(F)F)cc2)NC1 | – | 5.74 µM (active) |
| CCOP(=S)(S)OCC | inactive | – |

The molecules below were run on rat Monoamine Oxidase, MAO-A, Central (MAOAC), gene 29253 (assay: NVS_ENZ_rMAOAC: NovaScreen (NVS) Enzymatic Assay for rat Monoamine Oxidase, MAO-A, Central (MAOAC) (AID 2283243);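 further: potency refers to inhibition seen as signal drop below DMSO baseline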).
Outline: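 Single-concentration duplicate testing at 25 uM, then concentration-response for actives, in a lysate-based radiodetection MAO-A activity assay from rat brain. Enzyme activity measured 1.5 hours post-dosing; DMSO served as negative control and baseline.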

| SMILES | AC50 |
| --- | --- |
| CCOP(=S)(OCC)SCS(=O)(=O)CC | 7.29 µM (active) |
| Nc1ccc2ccccc2c1 | 19.4 µM (active) |
| c1ccc2c(c1)Nc1ccccc1S2 | 9.71 µM (active) |
| CCOC(=O)c1ccccc1C(=O)OCC | 15.2 µM (active) |
| CC(=O)c1ccc(-c2ccccc2)cc1 | 18.6 µM (active) |
| Nc1ccc([N+](=O)[O-])cc1Cl | 15.1 µM (active) |
| Oc1ccc(I)cc1 | 19.9 µM (active) |
| Cc1ccc2c(c1N)C(=O)c1ccccc1C2=O | 25 µM (active) |

These molecules were tested on guinea pig Leukotriene B4 Receptor (LTB4), gene 100379538 (assay: NVS_GPCR_gLTB4: NovaScreen (NVS) G Protein-Coupled Receptor Assay for guinea pig Leukotriene B4 Receptor (LTB4) (AID 2283247)).
Outline: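 Membranes from guinea pig spleen incubated 2 h with radioligand and compound; bound counts measured by filtration and scintillation. Screened first at 25 uM in duplicate, then actives titrated to a 50 uM top concentration relative to DMSO.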

| SMILES | AC50 | outcome |
| --- | --- | --- |
| CCC(C)(C)c1ccc(O)cc1 | 25 µM (active) | – |
| O=C(O)C1C(C(=O)O)C2(Cl)C(Cl)=C(Cl)C1(Cl)C2(Cl)Cl (stereo not drawn) | 2.88 µM (active) | – |
| CSC(C)(C)C=NO | – | inactive |
